Assay results: PubChem BioAssay (NCI)
About 79,000 compounds went through this panel and 15% of them were active in at least one assay; those are over-represented in the sample as a whole. Calls of active or inactive are those of the source. Rule as the data show it: active = growth inhibition above about 70%; inactive = the rest.

What was measured:
[1] = NCI Yeast Anticancer Drug Screen. Data for the rad50 strain (AID 155);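 also: 0% = growth of vehicle-only cultures of the same strain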; conditions: S. cerevisiae rad50 strain growth inhibition; at 50.0 µM; active compounds read high
Summary of the method: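 Yeast carrying a defined DNA repair defect were exposed to test compounds, and growth was compared with vehicle-treated controls to give percent inhibition.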

[2] = NCI Yeast Anticancer Drug Screen. Data for the mec2-1 strain (AID 157); conditions: S. cerevisiae mec2-1 strain, at 50.0 µM, active compounds read high
Summary of the method: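 Test agents were screened against the mec2-1 yeast strain, with defined DNA repair or cell cycle alteration. Growth was scored as inhibition against vehicle-only controls.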

[3] = NCI Yeast Anticancer Drug Screen. Data for the sgs1 mgt1 strain (AID 161);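 also: 0% = growth of cultures given vehicle only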; conditions: S. cerevisiae sgs1 mgt1 strain, at 50.0 µM, active compounds read high
Summary of the method: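 Genetically altered yeast, compound exposure, growth inhibition relative to vehicle.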

[4] = NCI Yeast Anticancer Drug Screen. Data for the cln2 rad14 strain (AID 165);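 also: 0% = growth equal to vehicle treated cultures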; conditions: S. cerevisiae cln2 rad14 strain, at 50.0 µM, active compounds read high
Summary of the method: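 Growth of compound-exposed yeast (cln2 rad14 genotype) measured and expressed as inhibition relative to vehicle.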

[5] = NCI Yeast Anticancer Drug Screen. Data for the bub3 strain (AID 167); conditions: S. cerevisiae bub3 mutant strain, at 50.0 µM, active compounds read high
Summary of the method: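 Compounds were applied to a genetically altered yeast strain carrying a cell-cycle control defect. Growth inhibition was scored against vehicle-treated controls.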

[6] = NCI Yeast Anticancer Drug Screen. Data for the mlh1 rad18 strain (AID 175); conditions: S. cerevisiae mlh1 rad18 strain growth inhibition; at 50.0 µM; active compounds read high
Summary of the method: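 In this whole-cell yeast screen, a strain with altered DNA damage repair is challenged with compound, and its growth is measured against matched vehicle-treated controls.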

Measured: growth inhibition

CN(C)c1ccc(/C=N/NC=O)c(Cl)c1
inactive: [1] 0.15% | [2] 8.25% | [3] -0.6% | [4] 11.3% | [5] -0.65% | [6] -15.3%

Cc1nc2ccccn2c1N=Nc1ccc(C(=O)NN)cc1
inactive: [1] 7.3% | [2] -15.1% | [3] 0.1% | [4] 10.8% | [5] -10.8% | [6] -18.4%

O=C1c2cc(Cl)ccc2OCC1Cl (stereo unspecified)
inactive: [1] 37.5% | [2] 22.2% | [3] 14.6% | [4] -25.6% | [5] 18.7% | [6] 7.4%

Cn1cnc2c([nH]c(=O)n2C2OC(CO)C(O)C2O)c1=N (stereo unspecified)
inactive: [1] 13.5% | [2] 1.05% | [3] 2% | [4] -35.4% | [5] 3.55% | [6] 9.55%

CSc1ccc(Nc2ncnc(N)n2)cc1
inactive: [1] 19.9% | [2] 5.6% | [3] 8.6% | [4] -1.4% | [5] 8.8% | [6] 14.6%

S=P(c1ccccc1)(c1ccccc1)C(P(c1ccccc1)c1ccccc1)P(c1ccccc1)c1ccccc1
inactive: [1] 47.9% | [2] 49.9% | [3] 46.1% | [4] 49.7% | [5] 33.5% | [6] 62%

CCC(c1ccccc1)C(C(=O)O)C(=O)O (stereo unspecified)
inactive: [1] 5.95% | [2] -5.35% | [3] 0.55% | [4] -16.8% | [5] 6.35% | [6] 6.65%

COC(=O)C1CCc2c(OC)ccc(OC)c2C1=O (stereo unspecified)
inactive: [1] -2.75% | [2] -4.7% | [3] -3.65% | [4] 20.5% | [5] -2.45% | [6] -7.95%

O=c1[nH]cnc2c1ncn2CCCc1ccccc1
inactive: [1] -1% | [2] 7.5% | [3] 2.8% | [4] -69.6% | [5] 3% | [6] -17.1%

CC(C)(C)OC(=O)NO
inactive: [1] -0.6% | [2] 2.9% | [3] 0% | [4] 1.75% | [5] 5.05% | [6] 4.7%

CCN(CC)CCCC#CCN1CCOCC1
inactive: [1] -39.5% | [2] -48.5% | [3] -21.4% | [4] -16.9% | [5] -44.7% | [6] -20.1%

CC(=O)NC(C=O)C(O)C(O)C(O)CO (stereo unspecified)
inactive: [1] -29.4% | [2] -24.8% | [3] -11.1% | [4] -16.2% | [5] -7% | [6] 2.25%

CC(=O)N1C(=O)C(=O)c2ccccc21
inactive: [1] 5.9% | [2] -5.4% | [3] -4.8% | [4] -25% | [5] -1.5% | [6] 23.5%

C(=C\CSc1ccccn1)/CSc1ccccn1
inactive: [1] 50% | [2] 6.4% | [3] 56.6% | [4] 18.6% | [5] 49.4% | [6] 25%

O=C(CCC(=O)Oc1ccccc1)Oc1ccccc1
inactive: [1] -15.9% | [2] -1.1% | [3] -31.6% | [4] 3.2% | [5] 28.3% | [6] 13.7%

c1ccc(-c2cc(-c3ccccc3)n(-c3ccccc3)c2-c2ccccc2)cc1
inactive: [1] 8.45% | [2] 5.85% | [3] 0.45% | [4] -5.35% | [5] 24.4% | [6] -3.35%

CC1=CC(C)(C)NC(=S)N1c1ccc(O)cc1
inactive: [1] 0% | [2] -14.8% | [3] 11.3% | [4] -24.8% | [5] 6.8% | [6] 15.8%

COC(=O)c1ccccc1N=NNc1ccc2c(=O)c3ccccc3[nH]c2c1
inactive: [1] 23.8% | [2] 1.7% | [3] 22.1% | [4] 34.5% | [5] 11.6% | [6] 66%

N#CNc1ccccc1
inactive: [1] 0.05% | [2] 6.15% | [3] -12.2% | [4] -8.8% | [5] 5.15% | [6] 3.45%

CC(=O)Nc1[nH]ncc1C#N
inactive: [1] 3.05% | [2] -8% | [3] -0.2% | [4] -12.4% | [5] 13.3% | [6] 18%

O=C(Nc1ccc(F)cc1)C(Br)C(Br)c1ccccc1 (stereo unspecified)
active: [1] 91% | [2] 88.2% | [3] 93.9% | [5] 81.5% | [6] 95.5%
inactive: [4] 49%

COc1cc(/C=C/C(=O)O)cc(OC)c1OC
inactive: [1] -4.95% | [2] -2.1% | [3] 12.9% | [4] 6.1% | [5] 11.2% | [6] 10.7%

CC(C)C(=O)OCc1ccccc1
inactive: [1] 0.95% | [2] -5.7% | [3] -6.75% | [4] -3.9% | [5] -10.8% | [6] -24.9%

CNC(=O)CCC(=O)O
inactive: [1] -7.25% | [2] -20.2% | [3] -7.5% | [4] -2.7% | [5] -23.4% | [6] -8.45%

CCOC(=O)c1[nH]c2cccc3c2c1CC[C@H](NC(=O)C(F)(F)F)C3=O
inactive: [1] -5.1% | [2] 9.3% | [3] 10.8% | [4] 18.2% | [5] 0.95% | [6] 8.3%

FC(F)(F)C1(C(F)(F)F)OS2(OC(C(F)(F)F)(C(F)(F)F)c3ccccc32)c2ccccc21
inactive: [1] 0.5% | [2] 3.4% | [3] 3.3% | [4] -22.9% | [5] -1.1% | [6] -5.1%

CC(=O)N(C)c1ccc(NC(=O)/C=C/c2ccccc2)cc1
inactive: [1] 0.15% | [2] 4.25% | [3] 15.7% | [4] -9.85% | [5] 28.1% | [6] 17.1%

Cc1ccc(SCCCN(C)C)cc1
inactive: [1] 42% | [2] 17.6% | [3] 35.6% | [4] 15.2% | [5] 14.2% | [6] 16.3%

COC(=O)C(=O)C(C(=O)C(=O)Nc1cccc(OC)c1)c1nc2ccc(Cl)cc2[nH]c1=O (stereo unspecified)
inactive: [1] 21.1% | [2] -1.2% | [3] -8.25% | [4] -10.2% | [5] -35.1% | [6] -25.6%

NC(=O)CC[n+]1ccc(C(=O)O)cc1
inactive: [1] -21.8% | [2] -31.7% | [3] -6.1% | [4] 0.4% | [5] -25.1% | [6] -5.05%

C[C@H]1CC[C@@]2(OC1)O[C@H]1C[C@H]3[C@@H]4CC[C@@H]5C[C@@H](OC6OC(CO)C(O)C(O)C6OC6OC(CO)C(O)C(O)C6O)CC[C@]5(C)[C@H]4CC[C@]3(C)[C@H]1[C@@H]2C (stereo partly specified)
active: [6] 90.5%
inactive: [1] 54.2% | [2] 68.4% | [3] 37.8% | [4] 19.3% | [5] -16.2%

N=c1c2ccccc2c2ccccc2n1O
inactive: [1] 2.15% | [2] -5.05% | [3] -19.1% | [4] -11.4% | [5] -5.75% | [6] -19.4%

COc1ccc(NC(=O)Oc2ccc(C#N)cc2)cc1
inactive: [1] -1.3% | [2] -16.1% | [3] 5.5% | [4] 8.3% | [5] 10.4% | [6] -1.55%

Cc1nc2nc[nH]n2c1N=Nc1ccccc1
inactive: [1] -28.3% | [2] -2.55% | [3] -9.5% | [4] -13% | [5] 7.5% | [6] 9.5%

Cc1ccc(S(=O)(=O)OC2C(C)OCOC3COCOC32)cc1 (stereo unspecified)
inactive: [1] -6.3% | [2] -6.45% | [3] 5.4% | [4] -13.7% | [5] 2.65% | [6] -9.85%

Brc1cccc2ccc3ccccc3c12
inactive: [1] 23.2% | [2] 19% | [3] 29.1% | [4] 8.25% | [5] 32%
active: [6] 75.7%

Nc1cc2c(C3OC(CO)C(O)C3O)[nH]nc2c(=S)[nH]1 (stereo unspecified)
inactive: [1] 40.8% | [2] 7.05% | [3] 15.5% | [4] 20.4% | [5] 8.15% | [6] 24.1%

O=C(c1ccc(F)cc1)c1ccc([N+](=O)[O-])cc1
inactive: [1] 8.85% | [2] 8.1% | [3] -1.7% | [4] -19.9% | [5] -14.1% | [6] 12.1%

O=C(CCC(NC(=O)OCc1ccccc1)C(=O)OCc1ccccc1)Nc1cccc(OCc2ccccc2)c1 (stereo unspecified)
inactive: [1] -16.2% | [2] -18.1% | [3] -1.15% | [4] -23.6% | [5] -20% | [6] -27.4%

CC(C)Sc1nc(NC(=O)N(C)N=O)cc(=O)[nH]1
inactive: [1] -3.4% | [2] -3.45% | [3] 19.6% | [4] 27.5% | [5] -9.95% | [6] -32.1%

COc1cc(C)c(O)c(C/C=C(\C)CC2=C[C@@]3(C)CCC[C@@]3(C)[C@]3(CC(O)C(C)(C)O3)O2)c1 (stereo partly specified)
inactive: [1] 21.1% | [2] 6.2% | [3] -8.5% | [4] 4.75% | [5] 4.95% | [6] 10%
